# Measurements: PubChem BioAssay AID1851 (National Center for Advancing Translational Sciences (NCATS), 2009)
# About 5,100 (32%) of roughly 16,000 compounds were called active. Another 25% or so got no clear call; they are omitted. Calls follow the shape of the dose curve; as a rule, active = well fitted curve in the direction sought with a large enough effect; inconclusive = small, poorly fitted or top-dose-only effect, or effect the other way; inactive = no such curve, though single readings can be large or run the other way. The list shows a part of the results.
# Target: Cytochrome P450 3A4 (Homo sapiens) (UniProt P08684)
# Experiment: Cytochrome panel assay with activity outcomes
# Settings: recombinant CYP, pro-luciferin dealkylation, luminescence, p450-cyp3a4; series mostly up to 57.1 µM; activity, negative = inhibition: at the top concentration
# % is scaled to controls: 0 for no effect and ±100 for the full control effect.
# Chain of Cytochrome P450 3A4 (Homo sapiens) (P08684 whole entry, looked up): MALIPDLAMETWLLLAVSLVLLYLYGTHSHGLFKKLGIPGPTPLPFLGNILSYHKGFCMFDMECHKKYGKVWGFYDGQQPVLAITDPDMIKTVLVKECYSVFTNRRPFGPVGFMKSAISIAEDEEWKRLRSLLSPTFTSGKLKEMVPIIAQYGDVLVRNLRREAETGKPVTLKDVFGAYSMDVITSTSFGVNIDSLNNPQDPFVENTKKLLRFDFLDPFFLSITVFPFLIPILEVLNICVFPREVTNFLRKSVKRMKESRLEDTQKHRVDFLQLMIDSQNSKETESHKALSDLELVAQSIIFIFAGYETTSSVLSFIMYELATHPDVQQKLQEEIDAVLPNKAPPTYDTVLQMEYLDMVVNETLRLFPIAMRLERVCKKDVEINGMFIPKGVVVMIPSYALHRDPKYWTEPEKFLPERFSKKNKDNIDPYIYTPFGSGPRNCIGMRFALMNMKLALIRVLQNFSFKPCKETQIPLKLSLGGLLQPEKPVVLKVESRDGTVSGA
SMILES,"activity, negative = inhibition",AC50
COc1ncc2nc(-c3ccc(F)cc3)c(=O)n(C)c2n1,–,20 µM (active)
Cc1ccc(C)c(NC(=O)Cn2c([N+](=O)[O-])cnc2C)c1,-16.5% (inactive),–
COc1ccc(Nc2cc(=O)n(C3CCCCC3)c(=O)[nH]2)c(OC)c1,–,12.6 µM (active)
C[C@@H](C(=O)NCCF)[C@H]1C[C@]1(C)[C@H](NC(=O)OCc1ccccc1)c1ccccc1,–,3.98 µM (active)
CN1CCN(NC(=O)CN2C(=O)/C(=C/c3c(Cl)cccc3Cl)SC2=S)CC1,–,14.1 µM (active)
C/C(=N\Nc1nnc(C)c(=O)[nH]1)C(=O)O,-10% (inactive),–
OC[C@@H]1O[C@@H](n2cnc3c(NC4CCCCC4)ncnc32)[C@@H](O)[C@H]1O,-10.8% (inactive),–
CCOC(=O)c1oc2ccccc2c1NC(=O)c1ccc2c(c1)OCO2,–,2.24 µM (active)
CC(C)NC1(C(N)=O)CCN(Cc2ccccc2)CC1,-7.69% [at 11.4 µM] (inactive),–
CNc1nc(NCCOC23CC4CC(CC(C4)C2)C3)nc(OCC(F)(F)F)n1,–,25.1 µM (active)
CCN(CC)S(=O)(=O)c1cccc2c(N(C)C)cccc12,-22.7% (inactive),–
COc1ccc(C2C(=O)N(C3CCCCCC3)CC(=O)N2Cc2ccccc2)cc1OC (stereo not drawn),–,4.47 µM (active)
CCc1nnc(NC(=O)CSc2nc3cc4c(cc3cc2C)OCCO4)s1,–,14.1 µM (active)
Cn1c(=O)n(-c2cccc(Cl)c2)c(=O)c2c3c(sc21)COC(C)(C)C3,-4.67% [at 2.29 µM] (inactive),–
COc1ccc(/C=N/NC(=O)c2ccccc2)cc1CN1CCN(c2ccc(F)cc2)CC1,-19.8% (inactive),–
C[C@@H](C(=O)O)c1ccc(C[C@@H]2CCCC2=O)cc1,7.6% (inactive),–
O=C(NCc1n[nH]c(=S)n1-c1cccc(Cl)c1)c1ccc(S(=O)(=O)N2CCCC2)cc1,–,4.47 µM (active)
O=C(Nc1ccccc1Cl)c1ccn[nH]1,11.2% (inactive),–
O=C(CSCc1cccc(Br)c1)N/N=C/c1ccc2c(c1)OCO2,–,3.98 µM (active)
O=c1ccc(-c2ccccc2)n[nH]1,-16.6% [at 11.4 µM] (inactive),–
S=c1[nH]nc(CSCc2ccccc2Cl)n1-c1ccccc1,–,7.94 µM (active)
COc1ccc(/C=C/C(=O)Nc2nc(C)cc(C)n2)cc1OC,2.05% [at 2.29 µM] (inactive),–
COC(=O)c1cn(NC(=O)c2ccc(F)cc2)c(=O)c2ccccc12,-2.1% [at 2.29 µM] (inactive),–
Cc1ccccc1-c1nccc(-n2ccnc2)n1,–,1 µM (active)

SMILES,"activity, negative = inhibition",AC50
Nc1nc2c(C(=O)NCc3cccs3)nnn2c2cccc(Cl)c12,-1.06% [at 11.4 µM] (inactive),–
Cc1ccc(C(=O)/C=C2\NCC(C)NC2=O)cc1 (stereo not drawn),-21.4% (inactive),–
COc1ccc(CCNC(=O)CC(NS(=O)(=O)c2ccc(NC(C)=O)cc2)C(C)C)cc1OC (stereo not drawn),–,15.8 µM (active)
CCOC(=O)c1[nH]c2cc3c(cc2c1NC(=O)CN1CCC2(CC1)OCCO2)OCO3,14.9% (inactive),–
O=C(Nc1ccccc1)N1CCC2(CCNCC2)CC1,28.2% (inactive),–
CC1CCN(S(=O)(=O)c2ccc3c(c2)C(=NO)c2cc(S(=O)(=O)N4CCC(C)CC4)ccc2-3)CC1,-0.656% [at 2.29 µM] (inactive),–
CN1CCC(=NNC(=O)CSCc2ccccc2)CC1,–,17.8 µM (active)
Cc1noc(C)c1-c1nccc(-n2ccnc2)n1,–,1.26 µM (active)
O=C(CSc1nc2ccccc2o1)Nc1ccccc1N1CCCCCC1,–,3.98 µM (active)
COc1ccc(NC(=S)N2CCN(C/C=C/c3ccccc3)CC2)cc1OC,–,17.8 µM (active)
Cc1nnsc1SCC(=O)O,-4.96% (inactive),–
CCOc1ccccc1OCCOc1ccc(F)cc1,-15% (inactive),–
COc1cccc(NS(=O)(=O)c2ccc3[nH]cc(C(=O)NCCN4CCOCC4)c(=O)c3c2)c1,–,2.82 µM (active)
C=CCN1C(=O)CN=C1Nc1ccccc1,-22.2% (inactive),–
Cc1ccc(S(=O)(=O)/C(C#N)=C/c2c(N3CC(C)OC(C)C3)nc3ccccn3c2=O)cc1 (stereo not drawn),–,1.41 µM (active)
Cc1cnc(CNc2ncnc3ccc(-c4ccccc4C(F)(F)F)cc23)cn1,–,2 µM (active)
Cc1ccccc1-c1cc(C(=O)Nc2nc3c(s2)CCCC3)c2ccccc2n1,–,3.16 µM (active)
C[C@](N)(C(=O)O)c1ccc(-c2nn[nH]n2)cc1,-6.26% (inactive),–
CS(=O)(=O)Nc1cccc(-c2cncnc2NCc2ccccc2)c1,–,0.631 µM (active)
COc1ccc(NC2=NCC(=O)N2Cc2cccs2)cc1,–,14.1 µM (active)
CN(C(=O)Cn1nnc(-c2cccc(C(F)(F)F)c2)n1)C1CCCCC1,-16.8% (inactive),–
CCOC(=O)c1c(-c2ccccc2)csc1NC(=O)c1cccc(N2C(=O)CCC2=O)c1,28.3% (inactive),–
CCOc1c2ccc(C(=O)NCc3cc(C(F)(F)F)cc(C(F)(F)F)c3)cc2nn1C,–,12.6 µM (active)
Cn1c(=O)c2c(nc(NCCNc3nc4c(c(=O)n(C)c(=O)n4C)n3C)n2C)n(C)c1=O,8.34% [at 11.4 µM] (inactive),–

SMILES,"activity, negative = inhibition",AC50
Cc1ccc(S(=O)(=O)N[C@H](CO)C(=O)O)cc1,-3.82% [at 11.4 µM] (inactive),–
COc1ccccc1-c1cc(Nc2ccn[nH]2)ncn1,–,3.98 µM (active)
COc1n[nH]c2nncnc12,3.1% (inactive),–
Oc1cc2c(cc1O)CN(C(=S)NCCc1ccc(Cl)cc1)CCC2,–,3.16 µM (active)
O=C(O)[C@@H]1[C@@H]2C[C@H]([C@@H](Br)[C@H]2N2C(=O)CCC2=O)[C@@H]1C(=O)O,2.42% [at 11.4 µM] (inactive),–
C[C@]12CC[C@H]3c4ccc(OC[C@H]5CO5)cc4CC[C@H]3[C@H]1CC[C@@H]2O,11.8% [at 11.4 µM] (inactive),–
O=C1C2C3C=CC(C3)C2C(=O)N1c1ncn[nH]1 (stereo not drawn),-2.95% (inactive),–
N#CCSc1nc2cc(C(=O)N3CCCC3)ccc2c(=O)n1Cc1ccccc1,–,12.6 µM (active)
CS(=O)(=O)Nc1cccc(-c2nccc(Nc3ccc(F)cc3)n2)c1,–,10 µM (active)
Cn1c(OCc2ccc3c(c2)OCO3)nc2c1c(=O)n(Cc1ccc(Cl)c(Cl)c1)c(=O)n2C,–,3.55 µM (active)
Cc1cc(-c2cc(C)c(O)c(C(C)(C)C)c2)cc(C(C)(C)C)c1O,-12.3% [at 11.4 µM] (inactive),–
CCCCCCCCn1cc(C(C)=O)c(=O)[nH]c1=O,-12.5% [at 2.29 µM] (inactive),–
CCn1c2ccccc2c2cc(N=C3SC(CC(=O)Nc4ccccc4)C(=O)N3C)ccc21 (stereo not drawn),–,5.01 µM (active)
COc1ccc(-n2nc3cc(C)c(NC(=S)NC(=O)c4ccccc4C)cc3n2)cc1,-17.3% [at 11.4 µM] (inactive),–
CCCCCCCCCCCCC/C=C\[C@@H](O)[C@H](CO)NC(C)=O,–,inactive
COC(=O)c1sccc1NC(=O)c1cc(-c2ccc(C)cc2C)nc2ccccc12,–,7.08 µM (active)
CCOC(=O)c1c(C)[nH]c(C)c1C(=O)COC(=O)c1cccc(S(=O)(=O)N(CC)CC)c1,–,0.316 µM (active)
CCOC(=O)c1nnn(-c2nc(OC)nc(N3CCCCC3)n2)c1-c1ccccc1,–,15.8 µM (active)
O=C1CC(=O)C(n2cncn2)C(c2cccc(Cl)c2)C1 (stereo not drawn),–,0.501 µM (active)
N=C(N)SCc1ccc(Cl)cc1Cl (tested in a mixture with another compound),-3.48% [at 11.4 µM] (inactive),–
O=C(C[N+]1(c2ccccc2)CCOCC1)c1ccccc1,-14.4% [at 11.4 µM] (inactive),–
O=C(CSc1nnc(-c2ccncc2)n1Cc1ccccc1)Nc1nccs1,-23.1% [at 2.29 µM] (inactive),–
CCOC(=O)C(C(=O)NCc1ccc(C)cc1)c1ncc(C(F)(F)F)cc1Cl (stereo not drawn),–,1.26 µM (active)
Cc1nnc(C)n1/N=C/c1cccs1,-16.5% (inactive),–

SMILES,"activity, negative = inhibition",AC50
C[C@@H]1CCC[C@H](C)N1,-0.959% [at 25.6 µM] (inactive),–
Cc1cc(CNC(=O)[C@H]2C[C@@H]2[C@H](NP(=O)(c2ccccc2)c2ccccc2)c2ccccc2)nn1C,–,2.51 µM (active)
N[C@@](CCc1ccccc1)(C(=O)O)c1ccccc1,-0.157% [at 11.4 µM] (inactive),–
CCOc1ccc(-c2cc(CCCC(=O)Nc3cc(OC)ccc3OC)no2)cc1,–,3.55 µM (active)
CCCOc1ccc(CSC(CC(=O)O)C(=O)O)cc1 (stereo not drawn),-9.38% (inactive),–
Cc1cc(C)n(-c2nc3ccccc3c(=O)n2OCc2ccc(Cl)cc2)n1,–,14.1 µM (active)
CCCc1cc(=O)oc2cc(OCC(=O)N3CCc4ccccc43)ccc12,–,8.91 µM (active)
Cc1ccc(N(C(=O)c2csnn2)C(C(=O)NC(C)(C)C)c2cccs2)cc1 (stereo not drawn),–,7.08 µM (active)
CCCn1c(N)c(C(=O)CSc2nc(C)cs2)c(=O)n(C)c1=O,–,6.31 µM (active)
CCCCCC1=C2CNC(CCC)(C(=O)OC)C=C2C(C)C1=O (stereo not drawn),–,20 µM (active)
COc1ccccc1NC(=O)CN1CCC(C(=O)c2ccc(F)cc2)CC1,-1.8% [at 2.29 µM] (inactive),–
O=C(COc1cccc(NC(=O)c2cccc([N+](=O)[O-])c2)c1)c1ccc(Br)cc1,25.1% (inactive),–
Cc1ccc(C2=NN(S(C)(=O)=O)C(c3cccs3)C2)cc1 (stereo not drawn),-2.01% [at 2.29 µM] (inactive),–
CN1CCN2c3ncccc3Cc3ccccc3C2C1 (stereo not drawn),-7.32% (inactive),–
O=C(c1csnn1)N1CCC2(CCN(Cc3nccs3)CC2)CC1,19.9% (inactive),–
Cc1ccc([C@@]2(C)CC/C(=N/N=C3\CC[C@](C)(c4ccc(C)c(C)c4)c4cc(C)c(C)cc43)c3cc(C)c(C)cc32)cc1C,-0.566% [at 11.4 µM] (inactive),–
CC1=CC2=NC(=O)CC(C)(C(=O)N(CC(=O)NC(C)(C)C)Cc3cccs3)N2C=C1 (stereo not drawn),-28.5% (inactive),–
N#Cc1cccc(NC(=O)N2CC3(CCN(C(=O)c4ccco4)CC3)C2)c1,-26.1% (inactive),–
COc1ccc(CNc2ncncc2-c2ccccc2C(F)(F)F)c(OC)c1,–,0.316 µM (active)
Cc1cccc(/C=N\Nc2cn[nH]c(=O)c2Cl)c1,–,15.8 µM (active)
COc1ccc(-c2ccc(=O)n(CC(=O)Nc3nnc(C(C)C)s3)n2)cc1OC,-18% (inactive),–
